High-throughput results from PubChem.
ST2 inh = IL1RL1 inhibition; Q01638; AlphaLISA ST2-Fc/biotin-IL-33 interaction, 1 h; inhibition, % for hits at 17 µM; 2.3% of 78,000 active; AID 1259354; in the data active = inhibition above about 30%
Target sequence (Q01638 whole entry, looked up): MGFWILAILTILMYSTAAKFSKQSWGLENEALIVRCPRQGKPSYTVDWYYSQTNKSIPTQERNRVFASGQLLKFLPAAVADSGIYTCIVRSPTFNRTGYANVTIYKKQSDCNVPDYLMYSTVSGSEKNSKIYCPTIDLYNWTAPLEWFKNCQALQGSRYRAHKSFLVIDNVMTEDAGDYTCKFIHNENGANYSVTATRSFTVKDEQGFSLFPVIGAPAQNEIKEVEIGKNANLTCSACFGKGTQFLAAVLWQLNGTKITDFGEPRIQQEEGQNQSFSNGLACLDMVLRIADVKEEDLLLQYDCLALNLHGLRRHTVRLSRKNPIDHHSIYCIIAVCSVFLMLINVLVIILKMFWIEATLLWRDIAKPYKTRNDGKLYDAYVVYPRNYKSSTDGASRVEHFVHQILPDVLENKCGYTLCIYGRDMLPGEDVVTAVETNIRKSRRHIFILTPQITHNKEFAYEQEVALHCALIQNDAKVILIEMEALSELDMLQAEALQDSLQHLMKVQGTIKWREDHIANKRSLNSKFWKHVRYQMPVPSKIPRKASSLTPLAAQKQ
Starred values were filed as active, the others as inactive; i = inactive; ! = not confirmed by another sample. Shown is part of a subset that was picked to be rich in hits.

SMILES | ST2 inh
COc1cc2c(cc1CN1CC3(CCNCC3)CC1C(=O)O)OCO2 (configuration not stated) | i
COc1nc(OC)nc(N(c2ccccc2)c2ccccc2)n1 | i
CC(C)C(=O)Nc1c(C(=O)Nc2ccc(F)cc2)oc2ccccc12 | i
Cc1cc(C(=O)NC2CC(=O)N(Cc3ccccc3Cl)C2)c(C)o1 (configuration not stated) | i
O=C(Nc1ccc(Br)cc1C(=O)O)c1ccc([N+](=O)[O-])cc1 | i
Cc1ccc(-c2csc(Nc3ccc(F)cc3)n2)cc1 | i
CC(=O)c1ccc(N2N=C(C)/C(=C/c3ccc(-c4cccc([N+](=O)[O-])c4)o3)C2=O)cc1 | i
Cc1cc(C)n(C2CCN(C(=O)CN3CCOc4ccccc4C3)C2)n1 (configuration not stated) | i
O=C(NCc1ccccc1)N1Cc2[nH]cnc2C[C@H]1c1nc(-c2ccc3c(c2)OCO3)no1 | i
Nc1n[nH]c(-c2ccc(Cl)cc2)n1 | i
CCOC(=O)C1=C(N)OC2=C(C(=O)CC(C)(C)C2)C1c1ccccc1OCC (configuration not stated) | i
CCc1ccc(C2CC(=O)NC(SCC(N)=O)=C2C#N)cc1 (configuration not stated) | i
COc1ccc(C(CC(=O)N2CCN(c3cnccn3)CC2)c2ccccc2)cc1 (configuration not stated) | i
CN(C)CCC1CN(C(=O)c2cccc3c2OCC3)CCO1 (configuration not stated) | i
COC(=O)c1cccc(NC(=S)N[C@H]2CO[C@H]3[C@@H]2OC[C@H]3OC(=O)NC2CCCCC2)c1 | i
COc1ccc(S(=O)(=O)Nc2ccc(S(=O)(=O)Nc3cc(OC)ccc3OC)cc2)cc1 | 49%*
COc1cccc2ccc(N3CCC(O)(c4ccc(C)cn4)CC3)nc12 | i
O=C(NCc1ccccc1Cl)c1ccc(NS(=O)(=O)c2ccccc2)cc1 | i
CCOc1ccc(-c2nc3s/c(=C\c4ccc(C)o4)c(=O)n3n2)cc1 | i
O=C(CN1CCN(Cc2cccc(Cl)c2)C1=O)NCCN1CCOCC1 | i
COc1cccc(NC(=O)CSC2=Nc3ccccc3C3=NC(C(C)C)C(=O)N23)c1 (configuration not stated) | i
CC(=O)Nc1ccc(/C=C2/OC(=O)c3c2cc(C)[nH]c3=O)cc1 | 46%*
CN(C(=O)Cn1c(=O)n(-c2ccc(F)cc2F)c(=O)c2sccc21)c1ccccc1 | 47%*
O=[N+]([O-])c1ccc(-c2nc(N3CCCC3)c3ccccc3n2)cc1 | i
O=C(N[C@H]1C[C@H]2C(=O)NC[C@@H](CCC(=O)N3CCN(c4ccccn4)CC3)N2C1)C1CC1 | i
SMILES | ST2 inh
Cc1cc(C)n(C2CCN(C(=O)CC(=O)Nc3ccccc3C)C2)n1 (configuration not stated) | i
C=CCNc1nc(-c2ccc([N+](=O)[O-])cc2)nc2ccccc12 | i
Cc1cccc(C)c1N1C(=O)c2nccnc2C1=O | i
CNC(=O)Cn1cc(NC(=O)c2ccc(CN3CC=CC3)cc2)cn1 | i
Cc1occc1C(=O)NC1CC(=O)N(CCCc2ccccc2)C1 (configuration not stated) | i
O=c1c2sccc2n(Cc2ccc(F)cc2)c(=O)n1-c1ccccc1 | i
CCOc1ccc(C2CC(c3ccc(C(C)C)cc3)n3nc(N)nc3N2)cc1 (configuration not stated) | i
COc1cc(C=C2C(=O)OC(C)(c3ccccc3)OC2=O)ccc1OCc1cccc(C(=O)O)c1 (configuration not stated) | i
COCCN(CCOC)C(=O)[C@@H](C)C1CC[C@@]2(C)CC[C@H](NC(=O)c3ccncc3)[C@@H](C)[C@@H]2[C@H]1O (some centres not stated) | i
O=C(O)c1cccc(NC(=O)c2cccc(Br)c2)c1 | i
CCCN1CCN(c2ncnc3sc(C(=O)O)c(C)c23)CC1 | i
CCc1ccc(-c2nc(CSCC(=O)N3CCOCC3)c(C)o2)cc1 | i
COCc1cc(C)nc(N2CCCCC2)c1C#N | i
COc1ccc(S(=O)(=O)Nc2cc(C)ccc2C)cc1 | i
CC1=CC(=O)C=C/C1=N/OC(=O)c1ccc(Cl)cc1 | i
CC(C)C(NC(=O)c1ccco1)C(=O)O (configuration not stated) | 32%*
O=C(Nc1c(C(=O)Nc2cccc(F)c2)oc2ccccc12)c1ccco1 | i
CC(C)(NC(=O)c1cccs1)C(=O)NC[C@H]1CCc2ccccc2O1 | i
c1ccc(Sc2c(-c3ccccc3)nc3ncccn23)cc1 | i
CC(C)CCn1c(CN(C)Cc2cnccn2)cnc1S(=O)(=O)C(C)C | i
Cc1ccc(NC(=O)C2CCCCC2)cc1OCc1cc(=O)n2cccc(C)c2n1 | i
C/C(=C\c1ccco1)CN(C)Cc1c(C)noc1C | i
O=C(CCN1CCC(OCc2cccnc2)CC1)NC1CCCCCC1 | i
Cc1cc(C(=O)N(C)CC(=O)c2ccc(O)cc2)ccc1F | i
Cc1cc(C)n(-c2nc(-c3ccccc3)cc(-c3ccccc3O)n2)n1 | i
SMILES | ST2 inh
Cc1ncc([N+](=O)[O-])n1Cc1ccc(Cl)c(Cl)c1 | i
CN1CCC2(CC1)CN(C(=O)c1cc(-c3ccc(O)cc3)n[nH]1)CCCN2C | i
N#C/C(=C\c1ccco1)c1nc(-c2ccc(Br)cc2)cs1 | 32%*
CC1=C(C(=O)Nc2ccc(F)cc2F)C(c2ccsc2)C2=C(CC(C)(C)CC2=O)N1 (configuration not stated) | i
CC(C)CCNC(=O)CCS(=O)(=O)c1cccc2nonc12 | 60%*
C=CCSc1nnc2c(n1)OC(c1ccc(OC)cc1OC)N(C(C)=O)c1ccccc1-2 (configuration not stated) | 30%*
Cc1ccc(C2C(C(=O)c3ccccc3)=C(N)OC3=C2C(=O)CCC3)cc1 (configuration not stated) | i
N#C/C(=C\c1ccc(-c2ccccc2)o1)C(=O)Nc1cccc2ncccc12 | 40%*
COc1cccc(-c2nnnn2[C@H]2CO[C@H]3[C@@H]2OC[C@@H]3NS(=O)(=O)c2ccc(C)cc2)c1 | i
CC1=NN(c2ccccc2)C(=O)/C1=C\c1ccc(OCc2ccccc2)cc1 | 32%*
c1ccc(N2CCN(Cc3ccco3)CC2)cc1 | i
Cc1nc2ccccc2c2c1C(=O)N(c1ccc(F)c(Cl)c1)C2=O | i
COc1cc(C=O)cc(Cl)c1OCc1ccc(Br)cc1 | i
c1nc(Nc2ccc(N3CCCCC3)cc2)c2c3c(sc2n1)CCCC3 | 58%*
COc1ccc(/C=c2\sc3n(c2=O)CN(c2ccc(C(C)=O)cc2)CN=3)cc1OC | i
c1ccc(C2(c3ccccc3)OC(c3cccnc3)Nc3ccccc32)cc1 (configuration not stated) | 35%*
Nc1ccc(-c2nc3ccc(-c4nc5ccc(N)cc5[nH]4)cc3[nH]2)cc1 | 35%*!
CCOc1ccc(S(=O)(=O)NCc2nc3cccnc3n2Cc2ccc(CC)cc2)cc1 | i
CN1CC2([N+](=O)[O-])CC([N+](=O)[O-])(C1)c1ccccc1C2=O (configuration not stated) | i
COc1ccc(Nc2cc(C)nc(Nc3ccc(NC(=O)c4ccccc4OC)cc3)n2)cc1 | 39%*
Cc1ccc(-c2cc(=O)c(=O)[nH][nH]2)cc1 | i
CC1=C(C#N)c2nc(N)c(C#N)c(C)c2/C1=C\c1cccc([N+](=O)[O-])c1 | i
OCCNc1nc(F)c(F)c(Oc2ccc(Cl)cc2)c1F | i
CCCC(=O)N1CCC(N2CCC(Cc3cccc(C(=O)O)c3)C2)CC1 (configuration not stated) | i
